Compounds with a hit are over-represented: about 1.4% of the library has one in this group of screens.
BJeLR viability: MLPCN primary cell-based screen for lethality selective to Ras in HRASV12 cells; BJeLR (HRASV12) viability, CellTiter-Glo ATP luminescence, 48 h; inhibition, % (concentration not given with the values); 300,000 compounds, 0.17% hits; AID 1554, 2009; in the data active = inhibition above about 50%
MazEF act: activators of E. coli MazEF toxin-antitoxin RNase, primary screen, biochemical, fluorescence, uHTS. Endoribonuclease toxin MazF (Escherichia coli (strain K12)), P0AE70. FAM/BHQ RNA-DNA oligo cleavage fluorescence, 5 h. activation, % at 20 µM. 350,000 compounds, 0.32% hits. AID 504720, 2011; in the data active = activation above about 50%
Target sequence (P0AE70 whole entry, looked up): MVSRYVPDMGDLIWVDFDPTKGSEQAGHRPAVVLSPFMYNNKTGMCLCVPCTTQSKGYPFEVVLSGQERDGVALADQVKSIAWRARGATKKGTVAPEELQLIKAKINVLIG
CCHFV vOTU inh: CCHFV vOTU protease inhibitors, primary screen, biochemical, Pep-AMC substrate, fluorescence; Crimean-Congo hemorrhagic fever virus L polyprotein viral ovarian tumor (vOTU) protease …; inhibition, % at 11.5 µM; 370,000 compounds, 0.55% hits; in the data active = inhibition above about 30%
3CLpro inhibitor: SARS-CoV 3CLpro protease inhibitors, primary screen, biochemical, quenched FRET; Replicase polyprotein 1ab (Severe acute respiratory syndrome coronavirus), P0C6X7; recombinant SARS-CoV 3CLpro, quenched FRET peptide cleavage; inhibition, % at 6 µM; 290,000 compounds, 0.14% hits; in the data active = inhibition above about 12%
DUSP3 inh: VHR1 phosphatase inhibitors, primary screen, biochemical, absorbance, uHTS. recombinant VHR phosphatase, pNPP absorbance. 290,000 compounds, 0.52% hits. inhibition, % at 13.3 µM. Dual specificity protein phosphatase 3 (Homo sapiens), P51452; in the data active = inhibition above about 50%
Target sequence (P51452 whole entry, looked up): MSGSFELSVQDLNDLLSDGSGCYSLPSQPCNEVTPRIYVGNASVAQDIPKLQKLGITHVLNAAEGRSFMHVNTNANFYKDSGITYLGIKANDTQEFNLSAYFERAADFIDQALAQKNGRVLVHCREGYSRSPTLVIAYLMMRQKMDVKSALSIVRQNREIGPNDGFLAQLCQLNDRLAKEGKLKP
Each line names hits and unclear results; the compound was inactive in the other large screens.

COc1ccc(CN(C)C(=O)C2CCCN(c3nc4ccccc4o3)C2)cc1 (stereo not drawn)	none (no result: BJeLR viability, MazEF act, 3CLpro inhibitor, DUSP3 inh)
CCN(CC)c1ccc(/C=C2/C(=O)c3ccc(C(=O)O)cc3C2=O)cc1	MazEF act 74 (no result: BJeLR viability)
N#CC(C(=O)NCc1ccccc1)c1nc2ccccc2nc1N1CCCC1 (stereo not drawn)	MazEF act active
COc1ccccc1N1CCN(C(=O)/C=C/c2ccccc2)CC1	DUSP3 inh 53
COc1ccccc1/C=C(/CC(=O)NCc1ccc(F)cc1)c1nc2ccccc2s1	none
O=C(O)C[C@@H]1C(=O)O[C@@H]2C(COC(=O)c3cc(O)c(O)c(O)c3)O[C@@H](OC(=O)c3cc(O)c(O)c(O)c3)[C@@H](OC(=O)c3cc(O)c(O)c4c3[C@H]1[C@H](O)C(=O)O4)[C@H]2OC(=O)c1cc(O)c(O)c(O)c1 (stereo partly drawn)	DUSP3 inh 114 (no result: BJeLR viability, MazEF act, CCHFV vOTU inh, 3CLpro inhibitor)
COc1ccc(C(=O)NCc2cnn(C)c2C)cc1OC1CCN(C(C)C)CC1	DUSP3 inh 53.5
O=C1CN(C(=O)CN2CCOCC2)C(c2ccccc2)c2cc(Br)ccc2N1 (stereo not drawn)	none
O=C(NC1CCCCN(Cc2cccc(C(F)(F)F)c2)C1=O)c1ccc(Cl)cc1 (stereo not drawn)	none (no result: BJeLR viability, MazEF act, 3CLpro inhibitor, DUSP3 inh)
COC(=O)CN(C)C(=O)c1ccc(OC)c(OC2CCN(C(C)C)CC2)c1	DUSP3 inh 57.0
COC(=O)[C@]12C[C@H](CC(=O)NCCCCc3ccccc3)C(=O)N(Cc3ccc(Cl)cc3Cl)C1=C[C@H](C(C)C)O[C@@H]2C1CC1	none (no result: BJeLR viability, MazEF act, 3CLpro inhibitor, DUSP3 inh)
O=C(O)c1cccc(NN=C2c3ccccc3-c3ccccc32)c1	none
COc1cccc(CSc2nc3ccccc3cc2C=O)c1	BJeLR viability 58
O=C(NC1CCCC1)C(c1cccnc1)N(Cc1ccccc1)C(=O)c1csnn1 (stereo not drawn)	DUSP3 inh 52.9
Cc1ccc(OCc2n[nH]c(=S)n2-c2ccc(Br)cc2)cc1	DUSP3 inh 58
CCN(CC)c1ccc(/C=N/NC(=O)c2cccc(S(=O)(=O)Nc3ccccc3OC)c2)c(O)c1	BJeLR viability 59.8
Cc1ccc(NC2CCCN(C(=O)CCn3nccc3C)C2)cc1C (stereo not drawn)	DUSP3 inh 54
CCN(c1ccccc1C)S(=O)(=O)c1cc2c3c(c1)CCC(=O)N3CCC2	none
Cn1c(=O)c2cc(NCc3ccccc3)nnc2n(C)c1=O	CCHFV vOTU inh 96
Cc1cccc2cc(C#N)c(SCC(=O)N3CC(=O)Nc4ccccc43)nc12	BJeLR viability 53.9
Cc1ccc(Cn2cc(CN(C(C)(C)C)S(=O)(=O)c3ccccc3Br)nn2)cc1	none (no result: BJeLR viability, MazEF act, 3CLpro inhibitor, DUSP3 inh)
Cc1ccc(C)c(N2CCN(C3C(=O)Nc4ccccc4-n4nnnc43)CC2)c1 (stereo not drawn)	none (no result: BJeLR viability, MazEF act, 3CLpro inhibitor, DUSP3 inh)
Cc1ccc(NC(=O)CN2C(=O)S/C(=C/c3ccc(-c4cc(C(=O)O)ccc4C)o3)C2=O)cc1C	MazEF act 75
CC(C)n1nnnc1C1(C)CCSCC(=O)N1Cc1cccc(C(F)(F)F)c1 (stereo not drawn)	none (no result: BJeLR viability, MazEF act, 3CLpro inhibitor, DUSP3 inh)
Cc1cc(-c2ccccc2)c2c3c(c(-c4ccccc4)n2n1)c(=O)n(C)c(=O)n3C	MazEF act active (no result: CCHFV vOTU inh)
COc1cc(NC(=O)CN(c2cc(C)cc(C)c2)S(=O)(=O)c2c(C)[nH]c(=O)[nH]c2=O)cc(OC)c1	none
CCC1=Nc2ccc(Br)cc2C(c2ccccc2)N1CC(=O)OC (stereo not drawn)	none
Cc1cc(C)cc(N(CC(=O)NC2CCC(C)CC2)S(=O)(=O)c2ccc(C(C)(C)C)cc2)c1 (stereo not drawn)	none (no result: BJeLR viability, MazEF act, 3CLpro inhibitor, DUSP3 inh)
Cc1cc(-c2csc(NC(=O)c3ccc(=O)[nH]c3)n2)c(C)n1Cc1ccco1	DUSP3 inh 112
O=c1c2ccccc2c(C=Nc2ccccc2O)c(O)n1-c1nccs1	MazEF act 278.2
Cn1cccc1/C=C1\CCC/C(=C\c2cccn2C)C1=O	MazEF act 863.0
CCc1nnc(NC(=O)CCC(=O)N2CCN(Cc3ccc(C)cc3C)CC2)s1	DUSP3 inh 55.6
COC(=O)[C@]12C[C@H](CC(=O)NCCc3ccccc3OC)C(=O)N(Cc3ccco3)C1=C[C@H](COCc1ccccc1)O[C@@H]2C	none (no result: BJeLR viability, MazEF act, 3CLpro inhibitor, DUSP3 inh)
CC(C)CC(=O)N1CCN(c2ccc([N+](=O)[O-])c(NCc3ccccc3)c2)CC1	CCHFV vOTU inh 30.9 (no result: DUSP3 inh)
COc1ccc(OC)c(S(=O)(=O)N2CCC(C(=O)NCC3COCCO3)CC2)c1 (stereo not drawn)	none (no result: BJeLR viability, MazEF act, 3CLpro inhibitor, DUSP3 inh)
CC(C)(C)c1ccc(S(=O)(=O)/N=C2\C=C(NS(=O)(=O)c3ccccc3)C(=O)c3ccccc32)cc1	CCHFV vOTU inh 54.4
CCOC(=O)CC[C@@]1(C(=O)OCC)C[C@@H](CC(=O)NCCCN2CCCC2=O)C(=O)N2CCCC=C21	none (no result: BJeLR viability, MazEF act, 3CLpro inhibitor, DUSP3 inh)
CC(CCN1CCC(C(O)(c2ccccc2)c2ccccc2)CC1)Oc1cc(F)cc(F)c1 (stereo not drawn)	none (no result: BJeLR viability, MazEF act, 3CLpro inhibitor, DUSP3 inh)
O=c1oc2ccccc2n1Cc1cccc(F)c1	DUSP3 inh 53
C/C(=N/NS(=O)(=O)c1ccccc1)c1c[nH]c2ccccc12	none
CCC(NC(=O)c1ccc2c(c1)c(C)c(C)n2Cc1ccc(Cl)cc1)c1ccccc1 (stereo not drawn)	none (no result: BJeLR viability, MazEF act, 3CLpro inhibitor, DUSP3 inh)
Cc1ccc2nc(/C(C#N)=C\c3ccc([N+](=O)[O-])o3)[nH]c2c1	none
CC/C(C)=N/NS(=O)(=O)c1ccc(C)c([N+](=O)[O-])c1	MazEF act 121.9
Cc1cccc(CCNc2nc3ccccc3n3nnnc23)c1	none
Cc1ccc(OCc2n[nH]c(=S)n2-c2ccc(Cl)cc2)cc1	none
O=C(Nc1ccc2oc(-c3ccccc3)nc2c1)c1cc(-n2cnnc2)ccc1Cl	MazEF act 54
O=C(CCN1C(=O)/C(=C\c2cccs2)SC1=S)NC1=NCCS1	none
O=C(NCCc1ccccc1)c1ccc2nc(-c3ccco3)c(-c3ccco3)nc2c1	none (no result: CCHFV vOTU inh)
Cc1ccc(Cn2c(=O)oc3ccccc32)cc1	none
COc1ccc(N/N=C(/N=Nc2nc(C)cc(=O)[nH]2)c2ccccc2)cc1	BJeLR viability 67
CC1CC(=O)N(c2ccc(NCc3ccc(Cl)cc3)c([N+](=O)[O-])c2)C1=O (stereo not drawn)	MazEF act 214
COc1ccc2nc(NC(=O)c3ccoc3C)sc2c1	BJeLR viability 75
CNc1ncnc(Sc2nc(N)nc3nc[nH]c23)c1[N+](=O)[O-]	none (no result: BJeLR viability, 3CLpro inhibitor, DUSP3 inh)
Cc1ccc(NC(=O)C2CC(=O)N/C(=N/N=C/c3ccco3)S2)cc1 (stereo not drawn)	DUSP3 inh 58
O=S(=O)(c1ccc(Br)s1)N1CCC(c2nc3ccccc3o2)CC1	none (no result: BJeLR viability, MazEF act, 3CLpro inhibitor, DUSP3 inh)
O=C(Nc1ccc(C(=O)NCCCN2CCCCC2)cc1)C1=CSCCO1	DUSP3 inh 57
COC(=O)C1CN(Cc2cn(Cc3ccc(OC)cc3)nn2)CCS(=O)(=O)N1Cc1ccc(C)cc1 (stereo not drawn)	none (no result: BJeLR viability, MazEF act, 3CLpro inhibitor, DUSP3 inh)
Cc1cc(NC(=O)CN2C(=O)NC3(CCC(C)CC3)C2=O)no1 (stereo not drawn)	DUSP3 inh 51
CCSc1nnc(-c2ccco2)n1C	none (no result: BJeLR viability, MazEF act, 3CLpro inhibitor, DUSP3 inh)
CNC(=S)N/N=C(\C)c1ccc(C(C)(C)C)cc1	DUSP3 inh 60
Cc1ccc(-c2nc3ncccn3c2NC(=O)Nc2ccc(OC(F)(F)F)cc2)cc1	none (no result: BJeLR viability, MazEF act, 3CLpro inhibitor, DUSP3 inh)
COc1ccc(C#CCN(Cc2ccc(OC)cc2OC)C(N)=NC(=O)CCc2ccccc2)cc1	none (no result: BJeLR viability, MazEF act, 3CLpro inhibitor, DUSP3 inh)
O=C(NC1CCCc2c1cnn2-c1ccc(F)cc1F)c1csnn1 (stereo not drawn)	DUSP3 inh 54

Assay outcomes from PubChem BioAssay.
